GPR151 activ = activators of human GPR151, primary screen, cell-based, PathHunter beta-arrestin, luminescence. G-protein coupled receptor 151 (Homo sapiens), Q8TDV0. PathHunter beta-arrestin GPR151 cells. activation, % at 11.2 µM. hit rate 1% among 650,000; in the data active = activation above about 4.9%
TEAD-YAP inh = TEAD-YAP interaction inhibition, primary screen, TEAD-YAP interaction inhibitor project, luminescence, HEK-TIYL cells; TEAD-Gal4/YAP UAS-luciferase luminescence; inhibition, % at 9.12 µM; hit rate 1.4% among 640,000; AID 1259422, 2018; in the data active = inhibition above about 32%
MITF primary = MITF inhibitors, primary screen, biochemical, AlphaScreen, human. hit rate 0.91% among 650,000. Microphthalmia-associated transcription factor (Homo sapiens), O75030. AlphaScreen MITF homodimerization, bead proximity signal. inhibition, % at 2.6 µM; in the data active = inhibition above about 50%
FBW7 act = FBW7 E3 ligase activators, primary screen, biochemical, AlphaScreen, human; F-box/WD repeat-containing protein 7 (Homo sapiens), Q969H0; AlphaScreen FBW7–phospho-cyclin E peptide binding, activator screen; normalized activity (activation), % at 26.1 µM; hit rate 0.13% among 650,000; in the data active = normalized activity above about 1.9%;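 also: purified mutant Fbw7 with reduced substrate affinity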
GPR151 confirm = GPR151 activators, triplicate retest, confirmation, cell-based, PathHunter beta-arrestin, luminescence; GPR151 PathHunter beta-arrestin cells, 90 min; % of EA-reagent control over plate median; activation, % at 11.2 µM; shares compounds with GPR151 activ; 6,700 tested, under 10 active;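 active = mean percent activation across replicates above the confirmation screen cutoff of 4.91%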
GPR119 ag = GPR119 activators in beta-arrestin cells, counter-screen for GPR151 activator project, cell-based, PathHunter beta-arrestin, luminescence, triplicate | shares compounds with GPR151 activ | 90 min; 0 = compound-well median, 100 = enzyme-acceptor control | activation, % at 11.2 µM | hit rate 0.3% among 6,700;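 active = mean percent activation in the counterscreen above 29.09%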;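 also: counterscreen on off-target GPR119 to flag nonselective hits from the GPR151 activator screen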
Target sequence (Q8TDV5 whole entry, looked up): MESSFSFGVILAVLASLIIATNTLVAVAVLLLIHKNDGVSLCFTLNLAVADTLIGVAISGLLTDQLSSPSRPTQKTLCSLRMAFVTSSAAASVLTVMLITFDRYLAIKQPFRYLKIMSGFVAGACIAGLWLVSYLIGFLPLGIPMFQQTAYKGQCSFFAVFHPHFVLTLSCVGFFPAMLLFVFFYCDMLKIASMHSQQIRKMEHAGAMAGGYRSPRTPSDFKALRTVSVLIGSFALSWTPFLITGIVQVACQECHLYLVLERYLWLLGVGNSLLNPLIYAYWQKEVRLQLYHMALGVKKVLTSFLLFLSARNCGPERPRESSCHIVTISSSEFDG
Of the large screens only hits and unclear results are named; the others gave an inactive call (follow-up assays come after a bar, where shown). A selection: hits, their analogues and other compounds. The true share with any hit is near 3.4%.

CCCNc1nc(Nc2ccc(C)cc2)nc(N2CCCC2)n1	GPR151 activ 4.9 | GPR151 confirm inactive | GPR119 ag inactive
CC1CC(=O)N(c2ccc(NCCC3=CCCCC3)c([N+](=O)[O-])c2)C1=O (stereo unspecified)	none
COC(=O)C(C)N1C(=O)S/C(=C/c2cccn2C)C1=O (stereo unspecified)	GPR151 activ 5.5 | GPR151 confirm inactive | GPR119 ag inactive
N#Cc1ccccc1S(=O)(=O)N1CCN(S(=O)(=O)c2ccc3ccccc3c2)CC1	none
COc1ccc(NC2=CC(=O)CCC2)cc1	none
c1ccc2c(c1)OCC(c1nc3ncc(-c4ccncc4)cc3[nH]1)O2 (stereo unspecified)	none
CCOC(=O)CSc1nc2c(sc(=S)n2Cc2ccccc2)c(=O)n1-c1cccc(Cl)c1	none
CCCN(CCC)Cc1c(C(=O)O)nnn1-c1nonc1N	GPR151 activ 6.0 | GPR151 confirm inactive | GPR119 ag inactive
O=C(O)CCc1nn2c3ccccc3n(CCN3CCCCC3)c2nc1=O	none
CCCCNC(=O)C1Cc2ccccc2CN1S(=O)(=O)c1cccs1 (stereo unspecified)	GPR151 activ 5.7 | GPR151 confirm inactive | GPR119 ag inactive
O=C(Cc1ccsc1)NCC1Cc2c(F)ccc(-c3ccncc3)c2O1 (stereo unspecified)	GPR151 activ 17 | GPR151 confirm inactive | GPR119 ag inactive
Cc1cc(Br)ccc1NC(=O)Cn1cnc2scc(-c3ccccc3)c2c1=O	none
Cn1c(=O)n(C)c2cc(S(=O)(=O)Nc3cccc(C(F)(F)F)c3)ccc21	GPR151 activ 5.1 | GPR151 confirm inactive | GPR119 ag inactive
COc1cccc(/C=N/NC(=O)C(C)Nc2ccc(C)cc2)c1O (stereo unspecified)	GPR151 activ 12 | GPR151 confirm inactive | GPR119 ag inactive
COC(=O)C(C)N1C(=O)S/C(=C/c2cc(Cl)cc(OC)c2O)C1=O (stereo unspecified)	none
O=C(/C=C/c1ccc(OCc2ccccc2)cc1)NCc1ccco1	GPR151 activ 8.0 | GPR151 confirm inactive | GPR119 ag inactive
O=C(c1cccc(F)c1F)N1CCCCCC1	GPR151 activ 4.9 | GPR151 confirm inactive | GPR119 ag inactive
Clc1ccc(-c2cnc3ccc(NCCc4ccccn4)nn23)cc1	none
O=C(NCc1ccco1)/C(=C/c1ccccc1)NC(=O)c1cccc(Br)c1	GPR151 activ 5.2 | GPR151 confirm inactive | GPR119 ag inactive
O=C(Cc1cccc(Cl)c1)Nc1cc(Cl)ccc1Cl	none
CSc1ncc(CN2CCN(CC(C)(C)C)C(CCO)C2)cn1 (stereo unspecified)	GPR151 activ 5.8 | GPR151 confirm inactive | GPR119 ag inactive
O=C(c1ccccc1F)N1CCN(CC2CC3C=CC2C3)CC1 (stereo unspecified)	none
COC(=O)c1ccc(C)c(NC(=O)CN(c2ccc(F)cc2)S(C)(=O)=O)c1	GPR151 activ 7.1 | GPR151 confirm inactive | GPR119 ag inactive
COc1ccc(/C=C2/SC(=Nc3ccc(O)cc3)NC2=O)cc1	GPR151 activ 5.0 | GPR151 confirm inactive | GPR119 ag inactive
Oc1ccc(Br)cc1-c1nnc2ccc3ccccc3n12	GPR151 activ 10 | GPR151 confirm inactive | GPR119 ag inactive
CCN(CC)c1ccc(/C=C2/C(=O)NC(=O)N(Cc3ccc(F)cc3)C2=O)cc1	GPR151 activ 11 | GPR151 confirm inactive | GPR119 ag inactive
COCCCNc1ncnc2sc(C)cc12	none
CCOc1ccc(NC(=O)COc2cccc3ccc(N4CCCC4)nc23)cc1	none
CCOC(=O)c1sc(NC(=O)c2ccccc2OC)c(C(=O)OCC)c1C	none
Cc1ccc(SCC(=O)NC2CC2)cc1	none
CCOc1ccc(NC(=O)C2CC(=O)N(CC)C(=Nc3ccc(OC)cc3)S2)cc1 (stereo unspecified)	none
CCN(CC)CCCN1C(=O)c2oc3cc(C)c(C)cc3c(=O)c2C1c1ccc(C)cc1 (stereo unspecified)	none
O=C(O)c1ccc(-c2cnc3ccc(NCCCO)nn23)cc1	none

High-throughput results as filed in PubChem.
